Source: PubChem
The list is not random: actives were taken first. Their share in the collection is about 7.9%.
MCF10A rerep: DNA re-replication induction in MCF 10a cells. AID 624296. 350,000 compounds, 2.9% hits. MCF 10A DNA re-replication, Hoechst nuclear intensity, 48 h. Potency, µM (top dose mostly 46.1 µM), without a hit: at the highest dose activity, positive = re-replication, actives largely listed as activators; note: % of control where 0% means no effect; nearly all actives have a fitted effect of over 50% in size
HT1080 IDH1KD tx: kills HT-1080 cells with IDH1 knockdown; Potency, µM (doses to about 46.1 µM), for the others: at the highest dose activity, negative = toxicity, most hits filed as cytotoxic; HT-1080 IDH1 knockdown viability, ATP luminescence, 48 h; 360,000 compounds, 2% hits;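 note: 0% = DMSO wells and -100% = cell-free medium wells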
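HT-1080-IDH1KD cells (IDH1 knocked down), 750/well in RPMI with 5% FBS, treated with compound 48 h at 37 degrees C. Viability by CellTiter-Glo luminescence, normalised to DMSO and no-cell wells; concentration-response curves classed.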
KB-V1 MDR tox: KB-V1 MDR subline cytotoxicity. KB-V1 MDR cells viability, CellTiter-Glo, 72 h. Potency, µM (doses to about 46.1 µM), usual class: cytotoxic. 400,000 compounds, 3.4% hits; note: % is set by controls: 0 for no effect and ±100 for the full control effect; nearly all actives have a fitted effect of over 60% in size
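Luminescent ATP read-out (CellTiter-Glo, 10 min) measures survival of drug-selected KB-V1 MDR cells after 72 h, 37 degrees C compound exposure. Medium: phenol-red-free DMEM, 10% FBS. Values from fitted concentration-response curves.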
HT1080NT lethal: kills 2HG-producing HT-1080-NT fibrosarcoma cells | HT-1080-NT fibrosarcoma viability, CellTiter-Glo ATP luminescence, 48 h | Potency, µM (titrated, usually from 46.1 µM), inactives show at the highest dose activity, negative = less viability, most hits filed as cytotoxic | 360,000 compounds, 1.6% hits | AID 686970;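 note: NT is the 2HG producing partner of a matched IDH1 knockdown line; 0% = DMSO-treated cells and -100% = media-only wells without cells; nearly all actives have a fitted effect of over 55% in size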
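Fibrosarcoma NT cells, 750 per well in 5% FBS RPMI, were exposed to compound for 48 hours. Viability: CellTiter-Glo luminescence.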
KB-3-1 cytotox: kills parental KB-3-1 adenocarcinoma cells; KB-3-1 viability, CellTiter-Glo ATP luminescence, 72 h; 400,000 compounds, 1.4% hits; AID 1347075; Potency, µM (series often up to 46.1 µM), hits mostly cytotoxic; note: % is set by controls: 0 for no effect and ±100 for the full control effect; nearly all actives have a fitted effect of over 60% in size
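Cytotoxicity measured as CellTiter-Glo luminescence after 72 h at 37 C. Compound titrations were pinned onto drug-naive KB-3-1 parental adenocarcinoma cells grown in DMEM with 10% FBS, and normalized data fitted to concentration-response curves.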
SW480 rereplic: inducers of DNA re-replication in SW480 colon cancer cells; SW480 DNA re-replication, Hoechst DNA content imaging, 48 h; Potency, µM (series often up to 46.1 µM), inactives show top-dose re-replication activation, hits mostly activators; 340,000 compounds, 1.8% hits; AID 624297; note: % of control where 0% means no effect; nearly all actives have a fitted effect of over 55% in size
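Image-based DNA-content assay: after two days of treatment, nuclei were labelled with the DNA dye Hoechst and imaged, and hits were compounds raising the count of nuclei showing high fluorescence intensity.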
* marks the source's active call; other numbers are inactive results; i = inactive; ? = inconclusive; nt = not tested or not shown; ! = not confirmed by another sample; [ ] = remark or other dose. Calls come from the whole dose curve; as a rule, active = well fitted curve in the direction sought with a large enough effect; inconclusive = small, poorly fitted or top-dose-only effect, or another doubt; inactive = no such curve, though single readings can be large; an effect the other way counts as inactive or inconclusive. Potency is the fitted concentration of half-maximal effect.

SMILES | MCF10A rerep | HT1080 IDH1KD tx | KB-V1 MDR tox | HT1080NT lethal | KB-3-1 cytotox | SW480 rereplic
CC(=O)c1c(C)oc2ccc(NS(=O)(=O)c3ccc(C(C)C)cc3)cc12 | nt | nt | ? | nt | 21µM* | nt
CC(C)CC(C(=O)NCCc1ccccc1)N1Cc2ccccc2C1=O (centres undefined) | nt | nt | i | nt | i | nt
COc1ccc(C(=O)Nc2ccccc2SCc2cc(=O)c3cccc(C)c3[nH]2)cc1 | nt | nt | i | nt | i | nt
COc1ccc(Cl)cc1NC(=O)C1CCN(S(=O)(=O)c2ccc3c(c2)CC(C)N3C(C)=O)CC1 (centres undefined) | nt | nt | i | nt | i | nt
CC(Sc1nc2ccccc2s1)C(=O)Nc1nnc(C(C)C)s1 (centres undefined) | 0% | 8% | i | -5% | i | -8%
COc1ccc(C)cc1NC(=O)Nc1nnc(N2CCCCC2)s1 | nt | nt | i | nt | i | nt
COC(=O)[C@]12CCCCC=C1N(Cc1ccc3c(c1)OCO3)C(=O)[C@H](CC(=O)NCc1ccccc1)C2 | nt | -5% | ? | 0% | i | nt
Cc1cc(NC(=O)C2CCCCC2)n(-c2nc3ccccc3[nH]2)n1 | ? | ? | ? | ? | ? | 2%
Cc1ccc(CNC(=O)c2ccc(C)c(S(=O)(=O)N3CCCCC3)c2)cc1 | 17% | 2% | i | 5% | i | -1%
Cc1cc(NC(c2cccnc2)c2ccc3cccnc3c2O)no1 (centres undefined) | 10µM* | ? | ? | ? | ? | 1.5µM*
CCc1ccc(C(O)c2ncc(-c3ccccc3F)[nH]2)cc1 (centres undefined) | nt | -29% | i | 4% | i | nt
CCCCn1nnnc1C(c1cc2ccccc2o1)N1CCOCC1 (centres undefined) | nt | 0% | i | 4% | i | nt
Cc1ccc(NC(=O)/C(C#N)=C/c2cc(C)n(-c3ccc(F)cc3)c2C)cc1C | nt | nt | i | nt | i | nt
COc1ccc(-c2coc3cc4oc(=O)cc(-c5ccccc5)c4cc23)cc1F | 6.5µM* | 3.7µM* | ? | 6.5µM* | 2.9µM* | ?
CN(Cc1ccccc1C#N)S(=O)(=O)c1cccs1 | -2% | 0% | i | 11% | i | 13%
O=C1C=CC2(O[C@H](c3ccccc3)[C@@H](c3ccccc3)O2)[C@H](Sc2ccccc2O)C1 | ? | 3.3µM* | ? | 4.6µM* | 3.3µM* | ?
COc1ccc(/C=C(\C)C(=O)NO)cc1 | nt | 1% | nt | 0% | nt | nt
Cc1ccccc1-c1nc(CN2CCC(C(=O)NCCCN3CCCC(C)C3)CC2)c(C)o1 (centres undefined) | 7% | 9.2µM* | i | 18µM* | i | 21µM*
O=C(NCCc1ccccc1Cl)c1sc2ncccc2c1-n1cccc1 | nt | nt | i | nt | i | nt
COCCn1c(=NC(=O)c2ccc(S(=O)(=O)N3CCc4ccccc4C3)cc2)sc2cc(S(N)(=O)=O)ccc21 | -2% | -13% | i | -13% | i | -4%
CCCCNC(=O)c1ccc(-c2nc(CS(=O)(=O)c3ccc(C)cc3)c(C)o2)cc1 | nt | nt | i | nt | i | nt
Cc1cccc2sc(NC(=O)CCNS(=O)(=O)c3cccc4nonc34)nc12 | 17% | -25% | 23µM* | -14% | ? | 4%
CCCC(=O)Oc1ccc2[nH]c(C(=O)c3cc4ccccc4[nH]3)cc2c1 | nt | nt | i | nt | i | nt
COC(=O)c1ccc2nc(-c3cccc(Br)c3)c(CC3CCCCC3)n2c1 | nt | -1% | 13µM* | 8% | ? | nt
CCN(CC)c1ccc(N=Cc2ccc(N(CC)CC)cc2O)cc1 | -11% | 1% | i | -2% | ? | ?
SMILES | MCF10A rerep | HT1080 IDH1KD tx | KB-V1 MDR tox | HT1080NT lethal | KB-3-1 cytotox | SW480 rereplic
OCCN=C1CCCc2c1[nH]c1ccc(Br)cc21 | 21% | 0% | 0.33µM* | -5% | 1µM* | -2%[9.22 µM]
COc1ccc(C2=Nn3c(nnc3-c3ccccc3Cl)SC2)cc1OC1CCOC1 (centres undefined) | ? | nt | ? | nt | 13µM* | ?
C/C(=N\NC(=O)COc1ccc(C)cc1Br)c1cc([N+](=O)[O-])cs1 | 8.2µM* | ? | ? | ? | 21µM* | 9.2µM*
COc1cccc2c3c(c(C)nc12)CCN3c1ccccc1 | 0% | ? | ? | ? | i | 1%
COc1ccccc1C(=O)NCC(=O)N/N=C/c1cc(Br)ccc1OC(=O)/C=C\c1ccco1 | 16µM* | -23% | ? | ? | i | ?
O=C(N[C@H]1CCC(=O)N(CCSc2ccc(Br)cc2)CC1)OCc1ccccc1 | 4% | ? | 21µM*! | ? | ? | 3%
Cc1ccc(/C=N\Nc2cn[nH]c(=O)c2Cl)cc1 | -2% | -10% | ? | 1% | 7.1µM* | -2%
CCN(CC)CCn1c(=N)n(CC(=O)c2ccc(Br)s2)c2ccccc21 | -12% | 23µM* | ? | 23µM* | ? | 0%
Cc1ccccc1CNC(=O)c1c(C)oc2c1C1=NCCN1C=N2 | nt | nt | i | nt | i | nt
CCCOc1ccc(C(=O)N(Cc2ccccc2Cl)C2CCS(=O)(=O)C2)cc1 (centres undefined) | nt | nt | i | nt | i | nt
Cc1c2n(c3ccccc13)CC/C2=N\O | 1% | -29% | 5.2µM* | -19% | ? | 1%
CC(C)n1c(=O)c2ccccc2n1Cc1cn(Cc2cccs2)nn1 | nt | 1% | i | 17% | i | nt
COc1ccc(C(=O)n2c(-c3ccco3)nc3ccccc32)cc1 | 8.9µM* | 5.8µM* | ? | ? | ? | 18µM*
c1ccc(CNc2nc(NCc3ccccc3)c3sccc3n2)cc1 | nt | ? | i | ? | i | nt
O=S1(=O)CC(N2CCCCC2)CN1CCc1ccccc1 (centres undefined) | nt | 18% | i | 24% | i | nt
O=C(c1ccc(F)cc1)C(CN1CCOCC1)c1ccccc1 (centres undefined) | 5.2µM* | 5.2µM* | ? | -9% | ? | ?
Cc1ccc(/C=C2\CCC3=C2OC(N)=C(C#N)C3c2ccc(C)cc2)cc1 (centres undefined) | 2.9µM* | 13% | i | -5% | i | 11µM*
COc1ccc2c3c(cccc13)C(=O)N(O)C2=O | ? | 21µM* | ? | ? | ? | ?
Cc1nc(N2CCCC2)ncc1C(=O)NCc1cccc(Cl)c1 | nt | nt | i | nt | i | nt
